Reference: PubChem BioAssay
Active and inactive are the calls of the source.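 How the source made its calls, unless noted: active means fluorescence slope higher than the sample average by over 3 SD (cut at about -0.22 in these data, passing the limit was not always enough); inactive means the rest.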

How the values were obtained:
[1] = inhibitors of TNFa-induced NFkB p65 translocation, primary screen, imaging, HUVEC, MLSMR starter and 10KST1 sets (AID 438;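 active means inhibition above 20% together with a positive visual image hit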;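 further: compound added about 3h40 before a 20 min TNFalpha stimulation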;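 on inhibition: signal is the nuclear over cytoplasmic p65 intensity ratio per well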); conditions: HUVEC TNFa-induced p65 nuclear translocation; cell count: measured here: nuclei count (cytotoxicity indicator), at 2.08 µM; inhibition: at 2 µM, stronger effect = higher value, 0% TNFa-plus-vehicle, 100% no-TNFa wells
[2] = reduction of polyQ htt aggregates in cells – imaging, exon1htt(103Q)mCFP cells, high-content imaging, primary screen (AID 483;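 active means visual image review flags a hit and inhibition of aggregation exceeds 20%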;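 further: compound exposure lasted 3 days before fixation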;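 on nuclei count: percent of the per-plate median nuclei count of sample wells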); conditions: exon1htt(103Q)mCFP cell line, aggregate imaging, at 2 µM; inhibition of aggregation: stronger effect = higher value; nuclei count: measured here: cell count, toxicity
[3] = endothelial E-selectin expression blockers – imaging, HUVEC, immunofluorescence, MLSMR starter and 10KST1 sets, primary screen (AID 487;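 active means visually confirmed hit in the image check and inhibition above 20%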;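 on inhibition: signal is fraction of cell area covered by stained E-selectin grains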;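 on nuclei count: 100% = median nuclei count of all wells on the same plate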); conditions: HUVEC TNFalpha-induced E-selectin immunofluorescence imaging, at 2 µM; inhibition: stronger effect = higher value; nuclei count: measured here: cell number, toxicity
[4] = molecular target: Voltage-gated potassium channel subunit beta-2 (Rattus norvegicus) (UniProt P62483); assay: inhibitors of rat Kvbeta2 reductase activity – biochemical, NADPH fluorescence, primary screen (AID 622); conditions: recombinant KvBeta, 4-cyanobenzaldehyde reduction, at 10 µM, stronger effect = higher value;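 further: slope of raw intensity against log time taken from 70 to 1610 s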
Sequence of Voltage-gated potassium channel subunit beta-2 (Rattus norvegicus) (P62483 whole entry, looked up): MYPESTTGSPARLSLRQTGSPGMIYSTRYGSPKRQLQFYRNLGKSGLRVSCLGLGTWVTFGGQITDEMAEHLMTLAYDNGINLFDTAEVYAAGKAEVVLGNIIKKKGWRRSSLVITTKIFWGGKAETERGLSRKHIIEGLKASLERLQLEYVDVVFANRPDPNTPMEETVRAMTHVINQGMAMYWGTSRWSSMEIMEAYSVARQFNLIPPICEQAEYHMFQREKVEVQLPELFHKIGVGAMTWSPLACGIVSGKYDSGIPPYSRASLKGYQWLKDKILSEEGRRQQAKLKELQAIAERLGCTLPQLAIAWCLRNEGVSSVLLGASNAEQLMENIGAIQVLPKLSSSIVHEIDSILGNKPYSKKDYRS

[5] = molecular target: Voltage-gated potassium channel subunit beta-2 (Rattus norvegicus) (UniProt P62483); assay: enhancers of rat Kvbeta2 NADPH turnover – biochemical, NADPH fluorescence, primary screen (AID 623;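 active means NADPH fluorescence slope more negative than the mean of all samples by about 3 SD, 99.7% confidence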;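 further: fluorescence intensity change per second fitted from 20 to 320 s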); conditions: Recombinant KvBeta, NADPH fluorescence decrease slope, 10 min; at 10 µM; stronger effect = lower value
[6] = molecular target: Alpha-2C adrenergic receptor (Homo sapiens) (UniProt P18825); assay: compounds altering alpha2C-coupled GIRK flux – cell-based, HEK293 alpha2C/GIRK1/2, thallium flux, primary screen (AID 624;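 active means fluorescence slope after compound addition differing from the mean of all screened samples at 99.7% confidence, in either direction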;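 further: slope of fluorescence ratio to pre-addition baseline per second over 15 to 24 s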); conditions: thallium flux BTC fluorescence, at 10 µM, actives lie on both sides
Sequence of Alpha-2C adrenergic receptor (Homo sapiens) (P18825 whole entry, looked up): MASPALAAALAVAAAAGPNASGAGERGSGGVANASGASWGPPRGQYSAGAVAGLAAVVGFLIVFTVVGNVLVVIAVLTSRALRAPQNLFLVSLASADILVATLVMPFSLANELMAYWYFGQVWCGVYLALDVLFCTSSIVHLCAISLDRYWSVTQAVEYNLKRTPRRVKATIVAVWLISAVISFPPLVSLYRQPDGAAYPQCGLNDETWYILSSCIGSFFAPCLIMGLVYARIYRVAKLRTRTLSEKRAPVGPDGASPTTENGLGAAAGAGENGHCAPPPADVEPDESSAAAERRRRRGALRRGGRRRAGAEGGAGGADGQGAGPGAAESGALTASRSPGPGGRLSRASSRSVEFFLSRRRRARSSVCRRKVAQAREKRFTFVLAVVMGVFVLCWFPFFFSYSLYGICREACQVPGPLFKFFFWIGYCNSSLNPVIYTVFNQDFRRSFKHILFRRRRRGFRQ

[7] = blockers of RIG-like receptor reporter activation – cell-based, Sendai virus stimulus, luciferase, 10K MLSCN set, TLR/RLR signaling modifier project, primary screen (AID 602276;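 active means inhibition at or above 50% at 10 µM; inactive means inhibition below 50%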;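 further: firefly luciferase from ISG56 promoter only with Renilla not read in this screen; 0% = Sendai virus plus DMSO and 100% = medium plus DMSO without virus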); conditions: HEK293 RL24 IRF3 luciferase reporter, at 10 µM, stronger effect = higher value
[8] = TLR3 IRF3 reporter activation blockers – cell-based, poly I:C stimulus, luciferase, 10K MLSCN set, primary screen (AID 602277;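 active means inhibition of the reporter signal at or above 50%; inactive means inhibition below 50%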); conditions: HEK293-TLR3 RL24 IRF3 luciferase reporter, at 10 µM, stronger effect = higher value

Row | SMILES | cell count [1] | inhibition [1] | inhibition of aggregation [2] | nuclei count [2] | inhibition [3] | nuclei count [3] | fluorescence slope [4] | NADPH fluorescence slope [5] | slope [6] | inhibition [7] | inhibition [8]
1 | CC(=O)Nc1c(C(=O)O)[nH]c2ccccc12 | 463 | -9.1% (inactive) | -7.5% (inactive) | 96% | -46.4% (inactive) | 104% | -0.367 (inactive) | -2e-05 (inactive) | 0.00513 (inactive) | 0.607% (inactive) | 19.4% (inactive)
2 | O=C(NC12CC3CC(CC(C3)C1)C2)c1cncc(O)c1 | 708 | 13.5% (inactive) | -6.2% (inactive) | 102% | -200% (inactive) | 128% | -0.608 (inactive) | 5e-06 (inactive) | 0.0069 (inactive) | 7.2% (inactive) | 26.8% (inactive)
3 | CCOC(=O)N1CCC(Nc2ncnc3c2cnn3-c2ccc(C)cc2C)CC1 | 684 | -0.8% (inactive) | 6.9% (inactive) | 92.6% | -36.3% (inactive) | 124% | -0.529 (inactive) | -4.5e-05 (inactive) | 0.00533 (inactive) | 3.02% (inactive) | -54.1% (inactive)
4 | Nn1cnnc1SCC(=O)Nc1ccc2c(c1)OCCO2 | 553 | 7.2% (inactive) | -23.3% (inactive) | 96% | -74.7% (inactive) | 208% | -0.351 (inactive) | -8.3e-06 (inactive) | 0.00546 (inactive) | 1.38% (inactive) | -17% (inactive)
5 | O=C(CN1CCOCC1)N1CCCc2c1c(=O)oc1ccc(OCc3ccccc3)cc21 | 427 | 7.3% (inactive) | 5.6% (inactive) | 109% | -40.7% (inactive) | 109% | -0.589 (inactive) | -4.6e-05 (inactive) | 0.00267 (inactive) | -0.877% (inactive) | 9.59% (inactive)
6 | CCCCn1c(NC(=O)CC)c(C#N)c2nc3ccccc3nc21 | 273 | -0.9% (inactive) | 31.7% (inactive) | 80.6% | 45.9% (inactive) | 64.7% | -0.0219 (inactive) | -1.3e-05 (inactive) | 0.00421 (inactive) | 16.1% (inactive) | 9.45% (inactive)
7 | COc1ccccc1C1CC(c2ccc(C)cc2)Nc2ncnn21 (stereo unspecified) | 332 | 0.7% (inactive) | -31.6% (inactive) | 109% | -37.9% (inactive) | 119% | -0.425 (inactive) | 4.9e-05 (inactive) | 0.00745 (inactive) | -7.75% (inactive) | -0.278% (inactive)
8 | O=C(O)c1c(Cl)c(Cl)c(Cl)c(Cl)c1C(=O)N1CCOCC1 | 530 | -10.7% (inactive) | -17.6% (inactive) | 112% | 12.7% (inactive) | 112% | -0.618 (inactive) | -3.3e-05 (inactive) | 0.00588 (inactive) | 7.47% (inactive) | 5.92% (inactive)
9 | COc1ccc(-c2nc(C#N)c(NCCCN(C)C)o2)cc1OC | 713 | -9.1% (inactive) | -8.5% (inactive) | 99.3% | -8.3% (inactive) | 98.4% | -0.222 (active) | -1.8e-06 (inactive) | 0.00305 (inactive) | 1.52% (inactive) | 33.3% (inactive)
10 | O=C(NC1(C(=O)NC2CCCCC2)CCCCC1)c1ccc2c(c1)OCO2 | 578 | 6.3% (inactive) | 16.2% (inactive) | 96.2% | -45.8% (inactive) | 91.4% | -0.524 (inactive) | -3.1e-05 (inactive) | 0.00509 (inactive) | 7.94% (inactive) | 19% (inactive)
11 | CCCCP(=O)(CCCC)c1ccccc1C(=O)O | 404 | -2.2% (inactive) | 12.2% (inactive) | 81.7% | -21.2% (inactive) | 87.7% | -0.421 (inactive) | -9.2e-05 (inactive) | 0.00521 (inactive) | 6.88% (inactive) | 21.9% (inactive)
12 | CC1Cc2ccccc2N1S(=O)(=O)c1cccc(C(=O)OCC(=O)NC2CCS(=O)(=O)C2)c1 (stereo unspecified) | 657 | 0.7% (inactive) | 6.3% (inactive) | 103% | -92% (inactive) | 112% | -0.625 (inactive) | -4.3e-05 (inactive) | 0.00343 (inactive) | 20.6% (inactive) | 29.8% (inactive)
13 | O=C(CSc1nnc(COc2ccc(Cl)cc2)o1)OC1CCCCC1 | 530 | -5.9% (inactive) | -7.1% (inactive) | 119% | 9.7% (inactive) | 103% | -0.524 (inactive) | -5.9e-07 (inactive) | 0.00539 (inactive) | 1.22% (inactive) | -1.92% (inactive)
14 | O=C(Nc1nnc(CCN2CCCCC2)s1)C1CCCCC1 | 455 | -11.2% (inactive) | 7% (inactive) | 113% | -31.8% (inactive) | 102% | -0.411 (inactive) | -6e-05 (inactive) | 0.00451 (inactive) | 15.1% (inactive) | 16.5% (inactive)
15 | CCOc1ccc(S(=O)(=O)N2CCN(C(=O)c3cccn3C)CC2)cc1 | 431 | 2% (inactive) | -7.2% (inactive) | 95.6% | -88.3% (inactive) | 105% | -0.502 (inactive) | -9e-06 (inactive) | 0.00499 (inactive) | 13.9% (inactive) | 19.3% (inactive)
16 | COC(=O)CN(c1ccc(OC)cc1)S(=O)(=O)c1ccc(OC)c(OC)c1 | 669 | -4.7% (inactive) | -13% (inactive) | 106% | -81.3% (inactive) | 139% | -0.463 (inactive) | -0.000101 (inactive) | 0.00514 (inactive) | 10.6% (inactive) | 23.4% (inactive)
17 | CCOC(=O)C(C(C)=O)c1nc(C)nc2c1nnn2Cc1ccccc1Cl (stereo unspecified) | 479 | 8.5% (inactive) | -6% (inactive) | 96.1% | -10.3% (inactive) | 106% | -0.356 (inactive) | -5.3e-05 (inactive) | 0.00379 (inactive) | -11.2% (inactive) | -19.4% (inactive)
18 | Cn1cccc1Cc1nnc(SCC(=O)NCC2CCCO2)n1-c1ccc(F)cc1 (stereo unspecified) | 716 | -4% (inactive) | 50.2% (active) | 95.9% | -44.1% (inactive) | 111% | -0.537 (inactive) | -3e-05 (inactive) | 0.00677 (inactive) | 10.8% (inactive) | 39.9% (inactive)
19 | CC(Oc1ccccc1)C(=O)NC1CC(C)(C)NC(C)(C)C1 (stereo unspecified) | 386 | 0.2% (inactive) | 4.3% (inactive) | 89.9% | 13.8% (inactive) | 102% | -0.261 (inactive) | -3.5e-05 (inactive) | 0.00587 (inactive) | 17.4% (inactive) | 26.2% (inactive)
20 | COc1ccccc1C(=O)N1CCN(C(=O)c2ccncc2)CC1 | 252 | 7.8% (inactive) | -2.8% (inactive) | 92.4% | 12.3% (inactive) | 76.2% | -0.515 (inactive) | -1.9e-05 (inactive) | 0.00571 (inactive) | 8.46% (inactive) | 6.89% (inactive)
21 | Cc1ccc2cc(CN(Cc3ccc(F)cc3)Cc3nnnn3C3CCCC3)c(=O)[nH]c2c1 | 702 | -10.8% (inactive) | -13.3% (inactive) | 103% | -40.7% (inactive) | 98.8% | -0.311 (inactive) | -4.1e-05 (inactive) | 0.00514 (inactive) | 10.6% (inactive) | 13.8% (inactive)
22 | NC(=O)C1CCN(C(=S)c2cccs2)CC1 | 759 | 3.9% (inactive) | 12.1% (inactive) | 105% | -69.5% (inactive) | 107% | -0.49 (inactive) | -1.4e-06 (inactive) | 0.00525 (inactive) | 19.1% (inactive) | 30.8% (inactive)
23 | C=CCOc1ccc(/C(CC)=N/O)c(OC)c1 | 387 | 15.3% (inactive) | -5.5% (inactive) | 54.4% | -29.6% (inactive) | 117% | -0.442 (inactive) | -3.1e-05 (inactive) | 0.00515 (inactive) | -7.92% (inactive) | 0.412% (inactive)
24 | COc1ccc(NC(=O)CC2Sc3ncnn3C2=O)cc1 (stereo unspecified) | 632 | -5% (inactive) | -9.2% (inactive) | 128% | -65.3% (inactive) | 126% | -0.567 (inactive) | -4e-05 (inactive) | 0.0059 (inactive) | 8.74% (inactive) | 16.8% (inactive)
25 | COC(=O)c1cccc(Oc2nc3c(c(=O)n(C)c(=O)n3C)n2C(C)C)c1 | 668 | -5.8% (inactive) | 3.9% (inactive) | 102% | -55.6% (inactive) | 106% | -0.436 (inactive) | -3.6e-05 (inactive) | 0.00584 (inactive) | 15% (inactive) | 28.3% (inactive)
26 | Cc1ccnc(NC(=O)C2CCC(CNc3c(N4CCCC4)c(=O)c3=O)CC2)c1 (stereo unspecified) | 544 | 4.4% (inactive) | -2.5% (inactive) | 113% | -31.3% (inactive) | 98.8% | -0.598 (inactive) | -2.9e-05 (inactive) | 0.00671 (inactive) | 4.3% (inactive) | 18.4% (inactive)
